The sample as a whole holds a higher share of hits than the screen did.
MARV entry inh – blocks Marburg virus binding to or entry into cells. Marburg virus pseudotyped entry inhibition, cell reporter. Potency, µM (highest dose often 37.8 µM), usual class: inhibitors. 1.8% of 300,000 active. AID 540276; calls by dose curve; tested in HEK293 cells
Cycloheximide cs – counter-screen for Shiga toxin inhibitors: cycloheximide protein synthesis inhibition; cell reporter, cycloheximide protein synthesis inhibition counterscreen; max response, %; 12% of 300,000 active; in the data active = max response mostly above about 13%, no sharp cut-off; inactive = mostly below about 14%; also: read at 38.3 µM for the half of the compounds with a filed dose
Shiga inhibitor – Shiga toxin inhibition; Vero cells, Shiga toxin protein synthesis inhibition reporter; inhibition, % at 38.7 µM; 9.2% of 290,000 active; AID 2315; in the data active = inhibition mostly above about 28%, no sharp cut-off; inactive = mostly below about 43%
AMA1 RON2 block – AMA1-RON2 (P. falciparum) interaction inhibition; AlphaScreen AMA1-biotinylated RON2 peptide binding; Potency, µM (highest dose often 58.2 µM), hits mostly inhibitors; 0.2% of 360,000 active; active = well fitted inhibition curve with a large enough effect; inconclusive = small, poorly fitted or top-dose-only effect; inactive = no such curve, though single readings can be large or run the other way; also: nearly all actives have a fitted effect of over 45% in size
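AMA1 (3D7) with his tag at 25 nM final met compounds first, then biotinylated RON2 peptide at 25 nM; detection used donor plus acceptor beads, 10 µg/mL apiece, read by AlphaScreen after 30 min at room temperature.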
Lassa entry inh – blocks Lassa virus binding to or entry into cells. Lassa virus pseudotype entry inhibition, cell reporter. Potency, µM (series often up to 37.9 µM), hits mostly inhibitors. 1.2% of 300,000 active. AID 540256; calls by dose curve; tested in HEK293 cells; also: nearly all actives have a fitted effect of over 50% in size
Numbers stand for hits; n = inactive; u = inconclusive; x = not tested or not shown.

SMILES	MARV entry inh	Cycloheximide cs	Shiga inhibitor	AMA1 RON2 block	Lassa entry inh
Cc1ccc(CSc2nc3ccncc3n2CC(=O)Nc2cc(C)cc(C)c2)cc1	u	n	n	n	n
O=C(CSc1ccc(Cl)cc1)NC(=O)NCc1ccco1	n	n	n	n	u
O=C(COC(=O)c1ccc(Br)cc1)NCCC1=CCCCC1	n	n	n	n	n
Cc1ccc(NC(=O)CN(C)Cc2cccs2)cc1Cl	n	15.7	n	n	n
CCOC(=O)C1=C(C)C/C(=N\NC(=O)c2ccccc2O)CC1	x	23	n	n	x
O=C(CSc1c(Cl)cccc1Cl)N1CCC(c2nc3ccccc3s2)CC1	u	n	n	n	n
COc1cccc(Oc2coc3cc(OC(=O)N4CCOCC4)ccc3c2=O)c1	n	n	n	n	n
CC1CCC(C(C)C)C(OC(=O)COC(=O)c2ccc(=O)[nH]c2)C1 (centres undefined)	n	n	n	n	n
O=C(CNCc1ccco1)Nc1ccc(N2CCCCCC2)cc1	n	30	n	u	n
COc1ccc2c(=O)c(-c3ccc4c(c3)OCO4)coc2c1	u	68	76	n	n
COc1cc2c(cc1NC(=O)C(C)Oc1ccccc1)oc1ccccc12 (centres undefined)	u	x	x	x	n
COc1ccccc1NC(CC(=O)c1ccccc1)C(=O)OCC(=O)c1ccc(Br)cc1 (centres undefined)	u	101.7	114.9	n	n
CCCN(CCC)C(=O)Cn1c(SCc2cccc(F)c2)nc2cccnc21	x	x	x	x	n
O=C(Nc1ccccc1)C1C2CCCCC21 (centres undefined)	n	21.8	64.6	n	n
O=C(Nc1cccc(-c2csc(Nc3ccccc3)n2)c1)c1cc([N+](=O)[O-])cc(C(F)(F)F)c1	x	18	27	n	x
COC(=O)c1ccc2nc(Nc3nc4c(F)cc(F)cc4s3)sc2c1	7.31µM	57.2	n	n	3.16µM
COC(=O)Cn1cc(/C=N/NC(=O)COc2cccc3cccnc23)c2ccccc21	n	n	n	n	n
Cc1ccc(NC(=O)Cn2c(O)c(N=NC(N)=S)c3ccccc32)cc1	8.91µM	n	n	n	u
CC1(c2ccccc2)NC(=O)N(CC(=O)N2CCN(S(=O)(=O)c3c(F)cccc3F)CC2)C1=O (centres undefined)	n	x	x	n	n
O=c1c2ccccc2[nH]c(=S)n1CCc1ccccc1	u	32.9	69.1	n	u
Cc1cc2cc(CN(CC3CCCO3)C(=S)Nc3ccccc3)c(=O)[nH]c2cc1C (centres undefined)	u	n	n	n	7.08µM
CCC(=O)Nc1ccc(C(=O)Nc2ccc(OC)cc2[N+](=O)[O-])cc1	n	n	n	n	n
O=C(CCN1C(=O)C2C3CCC(C3)C2C1=O)Nc1cccc(Cl)c1 (centres undefined)	n	n	n	n	n
CC(CC(=O)NNC(=O)c1cccc(Cl)c1)c1ccccc1 (centres undefined)	n	n	n	n	n
COc1ccc(NC(=O)c2ccccc2-c2ccc(C(F)(F)F)cc2)cc1S(=O)(=O)N1CCOCC1	n	n	n	n	u
SMILES	MARV entry inh	Cycloheximide cs	Shiga inhibitor	AMA1 RON2 block	Lassa entry inh
CC(=O)Nc1ccc(S(=O)(=O)NC(CC(=O)NCCc2ccccc2)C(C)C)cc1 (centres undefined)	u	31	n	n	n
Cn1nc(-c2ccccc2)nc1-c1ccccc1	x	x	x	n	x
Cc1cc(NC(=O)CSc2ccc(Cl)cc2)no1	u	n	n	n	n
CC(/C=N\NC(=O)Cn1cncn1)=C/c1ccc(C(C)C)cc1	u	24	81	n	n
O=C(NCCCc1ccccc1)c1ccccc1O	n	54	60	n	n
Cc1cc(C)n2nc(SCc3nnc(-c4ccccc4Br)o3)nc2n1	u	n	n	n	n
Cc1ccc(S(=O)(=O)N/N=C/c2ccc(O)c(O)c2)cc1[N+](=O)[O-]	n	45	128	n	n
Cc1c(Cl)c([N+](=O)[O-])nn1CCCC(=O)NCCc1ccccc1	x	31	102	n	x
Cc1ccc(-c2cc(C(=O)N/N=C/c3ccco3)n[nH]2)s1	n	23	n	n	n
CCc1ccc(CCC(=O)Nc2ccc(Br)cc2)o1	x	n	x	n	x
Cc1c(CNC2CCCCC2)c(C(=O)O)c(C)n1Cc1ccccc1F	n	x	x	x	n
CCCCOc1ccc(C(=O)Nc2cccc(C)n2)cc1	u	43	74	n	u
Cc1ccc(C2=Nc3cccnc3C(c3ccccc3)=NN2)cc1	u	49	79	n	u
O=c1cc(/C=C/c2cccs2)[nH]c2ccccc12	4.1µM	n	n	n	6.5µM

Bioassay records as filed in PubChem.
